GLP1R ag – activates the human GLP-1 receptor. Potency, µM (doses to about 45.6 µM), actives largely listed as activators. HEK293 GLP-1R CRE-luciferase, luminescence, 4-6 h; cells express a hypersensitive GLP-1R form. P43220. 380,000 tested, 0.007% active
D3 ag – agonists of human D3 dopamine receptor | D3R DiscoveRx beta-arrestin cells, luminescence, 90 min | max activation, % | 410,000 tested, 0.58% active | AID 652048; in the data active = max activation above about 30%
Target sequence (P35462 whole entry, looked up): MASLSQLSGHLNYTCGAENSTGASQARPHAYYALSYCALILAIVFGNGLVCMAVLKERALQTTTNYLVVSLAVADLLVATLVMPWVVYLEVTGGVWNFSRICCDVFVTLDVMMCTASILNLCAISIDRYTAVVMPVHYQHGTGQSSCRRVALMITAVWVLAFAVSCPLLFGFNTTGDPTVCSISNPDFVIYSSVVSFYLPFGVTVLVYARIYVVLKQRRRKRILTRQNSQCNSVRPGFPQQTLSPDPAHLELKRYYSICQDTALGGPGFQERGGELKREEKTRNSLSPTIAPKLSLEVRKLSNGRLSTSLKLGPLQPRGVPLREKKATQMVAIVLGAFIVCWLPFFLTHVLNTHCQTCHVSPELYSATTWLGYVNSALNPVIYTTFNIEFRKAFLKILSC
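Agonist-mode cell screen: cells plated at 1500/well and incubated overnight at 37 °C, then exposed to library compounds for 90 min at 37 °C. Detection reagent was added for 30–60 min at room temperature, and luminescence was read.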
GLP1R inv ag – inverse agonists of human GLP-1 receptor; HEK293 GLP-1R CRE-luciferase, luminescence, 24 h; GLP-1R form is constitutively active; Potency, µM (series often up to 38.3 µM), usual class: inhibitors; 410,000 tested, 1.6% active; P43220; also: nearly all actives have a fitted effect of over 55% in size
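Stable HEK293 clone (constitutively active GLP-1R + cAMP-response luciferase); 200 cells/uL plated, 12 h pre-culture, compound 24 hr, 37 deg C/5% CO2; detection reagent 12 min RT; luminescence.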
DRD3 antagonist – blocks the human D3 dopamine receptor | AID 652054 | 360,000 tested, 2.5% active | max response, negative = inhibition, % | P35462 | D3R cells, DiscoveRx beta-arrestin luminescence, antagonist mode; hits give low values; in the data active = max response below about -50%; inconclusive = no clear call, values can overlap the other calls
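Cells plated overnight at 1500 cells/well, then exposed to library compounds with dopamine controls for 90 minutes at 37 degrees C. DiscoveRx reagent added for 30–60 minutes at room temperature; luminescence read, quantitative HTS format.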
Hits are given with their value; n = inactive; u = inconclusive; x = no result given; [ ] = remark or other dose. Only some compounds are listed: those with a hit (about 4.3% of all), similar ones and a draw of the others. Unless noted, calls follow the shape of the dose curve; as a rule, active = well fitted curve in the direction sought with a large enough effect; inconclusive = small, poorly fitted or top-dose-only effect, or another doubt; inactive = no such curve, though single readings can be large; an effect the other way counts as inactive or inconclusive.

SMILES | GLP1R ag | D3 ag | GLP1R inv ag | DRD3 antagonist
COc1ccc(NC(=O)Cn2c(SCc3ccc(C)cc3)nc3cccnc32)c(OC)c1 | x | 39 | n | x
Fc1cccc(CN2CCC(Cc3ccccc3)CC2)c1 | n | n | u | -52.6
CCN(CC)c1ccc(C(=O)NNC(=O)CCl)cc1 | n | n | n | -126
CN(C)CCOCCSc1ccc(Cl)cc1 | n | n | n | -86
Cc1ccc(NC(=O)c2ccc3c(O)c(S(=O)(=O)c4ccc(Cl)cc4)c(=O)[nH]c3c2)cc1 | x | n | n | x
O=C(Nc1ccc(F)c(Cl)c1)Nc1csc2ccccc12 | n | n | u | n
COc1ccc(-n2c(C)cc(C(=O)NC3CCCCC3)c2C)cc1 | n | n | u | n
O=Cc1cn(CCC(=O)O)nc1-c1cccc(Br)c1 | n | n | n | n
CCC(C)n1c(SCc2ccccc2)nc2ccsc2c1=O (centres undefined) | n | n | 7.9µM | n
Cc1c(C(=O)OC2CCCC2)[nH]c2c1C(=O)CC(c1ccc(Cl)cc1)C2 (centres undefined) | x | n | n | x
Cc1c(C(=O)Nc2ccccn2)oc2ccccc12 | n | n | n | n
O=S(=O)(c1cccc(Cl)c1Cl)N1CCN(C(=S)NCCCN2CCOCC2)CC1 | n | n | 7.1µM | n
O=C1CC(c2ccccc2)CC(O)=C1C=NCc1ccccc1Cl (centres undefined) | n | n | u | -92
OCCNCCCOc1ccc(Cl)cc1Br | n | n | n | -63.6
CN1C2CCC1CC(NC(=O)CSCc1ccc(Cl)cc1Cl)C2 (centres undefined) | n | n | 7.08µM | n
CC1=NN(C(N)=S)C(=O)C1N=Nc1ccccc1C (centres undefined) | n | n | u | -89.3
O=C(Cn1cc(/C=C\[N+](=O)[O-])c2ccccc21)Nc1ccccc1 | n | n | 7.08µM | u
CCc1cc(=O)[nH]c(SCC(=O)N2CCC(Cc3ccccc3)CC2)n1 | n | n | n | -59
CC(C)c1ccc(NC(=O)c2ccc(CN3CC(=O)N4CCCCC4C3=O)cc2)cc1 (centres undefined) | x | n | n | x
Cc1cc(Br)ccc1OCCCCNCCO | n | n | u | -60.4
CN(C)c1ccc(CNC(=O)CN2C(=O)c3cccnc3Oc3ccc(Cl)cc32)cc1 | x | n | n | x
C[C@H]1C[C@H]2[C@@H]3CCC4=CC(=O)C=C[C@]4(C)[C@@]3(F)[C@@H](O)C[C@]2(C)[C@@]1(O)C(=O)CCl | x | n | x | x
COCCn1c(C)cc(C(=O)COC(=O)c2cc3c(s2)CCC3)c1C | n | n | u | n
Cc1cc(-c2ccccc2)c2c(n1)sc1c(O)cc(=O)[nH]c12 | n | n | n | n
CN1CCN(C(=O)Nc2cccc(Cl)c2)c2cccnc21 | x | n | n | x
SMILES | GLP1R ag | D3 ag | GLP1R inv ag | DRD3 antagonist
CCC1Nc2ncnc(N3CCCCC3)c2N(Cc2ccc(Br)cc2)C1=O (centres undefined) | n | n | u | -53.3
CCOC(=O)N1N=C(c2ccc(OC)cc2)CC1(O)C(F)(F)F (centres undefined) | n | n | u | n
Cc1c(C)n(Cc2ccc(Cl)cc2)c2ccc(C(=O)NCCN3CCOCC3)cc12 | n | n | 3.55µM | n
CCOC(=O)N1CCN(c2c(NC3CCN(Cc4ccccc4)CC3)c(=O)c2=O)CC1 | n | n | n | -51
O=C(Nc1ccc(F)cc1)c1oc2ccccc2c1NC(=O)C12CC3CC(CC(C3)C1)C2 | n | n | n | x
COc1ccc(CNc2nc(NCc3ccc(OC)cc3)c3[nH]cnc3n2)cc1 | n | 56 | n | n
COc1ccc(C(CNC(=O)Cc2ccc3ccccc3c2)N(C)C)cc1 (centres undefined) | n | n | u | n
Cc1cccc(S(=O)(=O)c2cn(Cc3ccccc3)c3cc(N4CCC(C)CC4)c(F)cc3c2=O)c1 | x | n | n | x
Cc1ccc(C)c(CN2C(=O)c3ccccc3S(=O)c3ccc(C(=O)NCCC4=CCCCC4)cc32)c1 (centres undefined) | n | n | n | x
Cc1ccc(OCCCCN2CCCC(C)C2)c([N+](=O)[O-])c1 (centres undefined) | n | n | n | -80
CN(C)S(=O)(=O)c1ccc(NC(=O)c2ccc(Br)o2)cc1 | n | n | n | n
Cc1cc(NC(=O)CON=C(N)CC(=O)Nc2ccccc2Cl)ccc1Br | n | n | 10µM | n
CCN(CC)S(=O)(=O)c1ccc2c(c1)N(CC(=O)N1CCN(c3cccc(C(F)(F)F)c3)CC1)C(=O)CO2 | x | n | u | x
COc1ccc(OCC(O)CN2CCN(CC(O)COc3ccc(OC)cc3)CC2)cc1 (centres undefined) | n | n | n | n
COc1ccc(CN2CCN(C3CCOCC3)CC2CCO)c(C)c1C (centres undefined) | n | n | n | n
Cc1cc(C)c(OCCCNC2CCCC2)c(Br)c1 | n | n | u | -53
C[C@H](/C=C/[C@H](C)C(C)(C)O)[C@H]1CC[C@H]2/C(=C/C=C3C[C@@H](O)C[C@H](O)C3)CCC[C@]12C | n | n | x | x
COC(=O)C(NC(=O)c1ccccc1)c1ccccc1 (centres undefined) | n | n | n | n
CSCCC(c1nc2ccccc2[nH]1)n1c(=O)c(-c2cccnc2)nc2ccccc21 (centres undefined) | x | n | n | n
O=C(CCN1C(=O)c2ccccc2C1=O)N1CCCCCC1 | n | n | n | -51
Cc1ccc(NS(=O)(=O)c2ccc(C)c(C(=O)Nc3ccc(S(=O)(=O)Nc4onc(C)c4C)cc3)c2)cc1 | n | n | n | n
CN(C)C(CNC(=O)c1cc(S(=O)(=O)N(C)c2ccccc2)ccc1Cl)c1ccccc1 (centres undefined) | n | n | 10µM | n
O=C(Cn1c(=O)n(-c2ccc(F)c(Cl)c2)c(=O)c2sc3ccccc3c21)NC1CCCC1 | n | n | n | x
Cc1cccc(CN2CCN(CC(=O)O)C2=O)c1 | n | n | n | -109
CCOc1ccccc1C1N=C(c2ccc(OC)cc2)CC(c2ccccc2O)N1 (centres undefined) | n | n | n[0.307 µM] | n
SMILES | GLP1R ag | D3 ag | GLP1R inv ag | DRD3 antagonist
CC(=O)c1cccc(-c2ccnc3c2CC(C(=O)NCc2ccco2)O3)c1 (centres undefined) | n | n | u | -70.4
Cn1ccc2c(OCC(=O)Nc3cc(C(F)(F)F)ccc3Cl)cccc2c1=O | x | n | n | x
N#CCCn1c2ccccc2c2nc3ccccc3nc21 | n | n | n | -52
COc1ccc(C(=O)NNC(=O)c2cc3cc([N+](=O)[O-])ccc3oc2=O)cc1OC | n | n | n | -53
CN1CCN(CCCCC(=O)c2ccccc2)CC1 | n | n | n | n
COc1ccc(NC(=O)Cn2ncc3c2-c2ccccc2OC3)cc1Cl | x | n | n | x
O=C(CCc1ccccc1)NC1CC(=O)N(c2cccc(F)c2)C1 (centres undefined) | x | n | n | x
COc1ccccc1N1CCN(Cc2cccc(OC)c2OC)CC1 | n | n | n | n
CC1(C)CC(=O)C(C=Nc2cccnc2/N=C/C2=C(O)CC(C)(C)CC2=O)=C(O)C1 | n | n | n | -143.1
CCCn1nc2cc(C(=O)NCc3ccc(OC)cc3)ccc2c1OCC | n | n | n | n
CCOc1ccccc1NC(=O)N1CCc2c(sc(C)c2CC)C1c1ccccc1 (centres undefined) | x | n | u | x
S=C(NCCN1CCOCC1)N/N=C/c1cccs1 | n | n | 3.2µM | n

High-throughput results as filed in PubChem BioAssay.
